The campaign covered roughly 100,000 compounds. About 4,200 (4.2%) were called active. The sample holds actives, similar compounds and a random draw of the others, so the mix is not that of the screen.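 How the source made its calls: active means single-dose well whose peak fluorescence ratio is a statistical outlier from its plate by either plate-standardised score or position-corrected B-score; inactive means the rest.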
These compounds were tested against Voltage-dependent T-type calcium channel subunit alpha-1H (Homo sapiens) (UniProt O95180) (assay: Cav3.2 calcium influx blockers – cell-based, Fluo-4 calcium fluorescence, FDSS, MLSMR library, primary screen (AID 449739)). Settings: Cav3.2-expressing cells, at 10 µM, hits give low values.
Sequence of Voltage-dependent T-type calcium channel subunit alpha-1H (Homo sapiens) (O95180 whole entry, looked up): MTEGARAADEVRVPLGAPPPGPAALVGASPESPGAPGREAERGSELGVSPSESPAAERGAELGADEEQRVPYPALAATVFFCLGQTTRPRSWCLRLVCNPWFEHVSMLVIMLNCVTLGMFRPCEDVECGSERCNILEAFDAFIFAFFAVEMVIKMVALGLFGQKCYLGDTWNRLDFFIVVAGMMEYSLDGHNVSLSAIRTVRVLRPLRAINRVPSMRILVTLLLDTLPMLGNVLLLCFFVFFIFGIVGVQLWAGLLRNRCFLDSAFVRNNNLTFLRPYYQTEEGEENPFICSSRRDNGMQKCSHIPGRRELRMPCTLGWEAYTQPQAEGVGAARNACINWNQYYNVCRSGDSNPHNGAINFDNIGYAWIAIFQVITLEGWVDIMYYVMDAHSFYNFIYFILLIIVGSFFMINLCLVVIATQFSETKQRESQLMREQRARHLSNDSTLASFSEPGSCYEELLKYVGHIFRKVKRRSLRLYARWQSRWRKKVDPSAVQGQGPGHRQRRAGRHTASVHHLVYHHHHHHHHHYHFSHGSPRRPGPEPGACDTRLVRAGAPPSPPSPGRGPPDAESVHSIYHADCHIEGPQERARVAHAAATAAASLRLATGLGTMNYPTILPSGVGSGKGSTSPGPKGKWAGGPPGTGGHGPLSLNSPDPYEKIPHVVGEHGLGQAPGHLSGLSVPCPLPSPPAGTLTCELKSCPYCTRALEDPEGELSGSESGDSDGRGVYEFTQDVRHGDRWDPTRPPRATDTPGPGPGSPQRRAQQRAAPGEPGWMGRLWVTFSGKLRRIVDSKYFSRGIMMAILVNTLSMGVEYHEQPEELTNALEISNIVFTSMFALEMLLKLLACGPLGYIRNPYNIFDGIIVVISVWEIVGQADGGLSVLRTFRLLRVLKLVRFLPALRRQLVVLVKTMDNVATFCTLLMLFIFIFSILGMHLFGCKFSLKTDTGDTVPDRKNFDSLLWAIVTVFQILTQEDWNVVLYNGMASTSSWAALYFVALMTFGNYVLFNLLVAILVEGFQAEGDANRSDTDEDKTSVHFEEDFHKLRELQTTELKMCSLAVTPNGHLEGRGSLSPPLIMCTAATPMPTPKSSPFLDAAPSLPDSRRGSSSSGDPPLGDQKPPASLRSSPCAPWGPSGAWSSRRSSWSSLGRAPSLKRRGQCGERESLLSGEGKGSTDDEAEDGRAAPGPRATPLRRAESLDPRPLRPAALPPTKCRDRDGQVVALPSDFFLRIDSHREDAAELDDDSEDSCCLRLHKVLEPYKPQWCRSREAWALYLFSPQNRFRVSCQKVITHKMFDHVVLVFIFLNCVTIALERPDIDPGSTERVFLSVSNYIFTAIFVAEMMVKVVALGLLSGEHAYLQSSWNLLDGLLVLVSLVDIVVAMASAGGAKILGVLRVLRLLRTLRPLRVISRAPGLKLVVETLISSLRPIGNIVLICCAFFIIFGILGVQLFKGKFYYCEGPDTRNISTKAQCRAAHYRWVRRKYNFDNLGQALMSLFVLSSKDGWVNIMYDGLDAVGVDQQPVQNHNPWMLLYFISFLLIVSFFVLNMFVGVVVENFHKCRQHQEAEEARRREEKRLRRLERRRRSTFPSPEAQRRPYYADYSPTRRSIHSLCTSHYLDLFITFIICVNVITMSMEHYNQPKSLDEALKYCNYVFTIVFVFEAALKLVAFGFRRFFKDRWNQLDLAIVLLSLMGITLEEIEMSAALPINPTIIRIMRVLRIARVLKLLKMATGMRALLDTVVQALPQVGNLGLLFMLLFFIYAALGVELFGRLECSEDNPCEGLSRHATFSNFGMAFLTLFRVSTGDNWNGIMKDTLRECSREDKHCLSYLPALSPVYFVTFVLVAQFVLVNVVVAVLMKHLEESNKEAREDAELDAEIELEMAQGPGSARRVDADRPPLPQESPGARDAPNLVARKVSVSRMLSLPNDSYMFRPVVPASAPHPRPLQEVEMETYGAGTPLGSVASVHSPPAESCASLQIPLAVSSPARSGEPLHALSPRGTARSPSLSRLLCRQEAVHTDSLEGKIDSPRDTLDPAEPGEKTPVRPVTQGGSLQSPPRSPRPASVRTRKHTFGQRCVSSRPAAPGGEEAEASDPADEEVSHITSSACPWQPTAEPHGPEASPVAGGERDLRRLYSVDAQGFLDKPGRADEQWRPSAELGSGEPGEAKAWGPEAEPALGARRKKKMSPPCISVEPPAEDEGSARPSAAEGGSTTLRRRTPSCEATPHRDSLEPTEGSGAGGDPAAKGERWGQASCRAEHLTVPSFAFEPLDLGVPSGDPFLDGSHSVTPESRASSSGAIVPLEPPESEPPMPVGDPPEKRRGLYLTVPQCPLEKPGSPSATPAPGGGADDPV

SMILES	B-score
O=Cc1c(N2CCN(c3cccc(Cl)c3)CC2)nc2ccccn2c1=O	-1.81 (inactive)
Cc1nn2c(c1-c1ccccc1)N=C(c1ccco1)CC2c1ccccc1 (stereo not given)	-4.41 (active)
NC(=O)CC[C@@H]1NC(=O)[C@@H]2CCCN2C(=O)c2cc([N+](=O)[O-])cc(F)c2NCCC[C@@H](C(N)=O)NC1=O	0.224 (inactive)
O=C(c1ccccc1)c1cccn1CC(=O)N1CCN(c2ccc(F)cc2)CC1	-6.62 (active)
CCS(=O)(=O)c1ccc2oc(SCC(=O)N3c4ccccc4CC3C)nc2c1 (stereo not given)	0.393 (inactive)
CC(C)Nc1ncnc2c1nnn2Cc1ccccc1	0.849 (inactive)
COC(=O)c1sccc1NC(=O)CCC1CCCC1	-0.847 (inactive)
O=C(CSc1nnc(-c2ccccn2)n1-c1ccccc1)Nc1ccc2c(c1)OCO2	0.144 (inactive)
CC(C)c1ccc(C(=O)NCCCc2ccccc2)cc1	-4.2 (active)
CCn1c(O)c2ccc(C(=O)N=NC(=O)c3cccnc3)cc2c1O	-0.0483 (inactive)
O=C(CN1CCN(c2ccccn2)CC1)NC1CCCCC1	0.646 (inactive)
COC(=O)CN(C(=S)Nc1ccc(Cl)cc1)C1CC(=O)N(c2ccc(OC)cc2)C1=O (stereo not given)	-0.0552 (inactive)
CC[C@H](C)[C@@H](C(=O)N1CCNCC1)n1cc([C@@H](N)Cc2ccc(O)cc2)nn1	0.0182 (inactive)
COc1ccc(SCCN2CCN(CC(C)C)CCC2=O)cc1	0.677 (inactive)
c1ccc2c(CSCc3nc4ccccc4[nH]3)cccc2c1	-7.7 (active)
O=C(/C=C\NCC(=O)c1ccccc1)c1ccccc1	0.368 (inactive)
O=c1c2ccccc2nc2n1C(CSc1ccc(F)cc1)CN2 (stereo not given)	1.22 (inactive)
O=C(Nc1cccc2ncccc12)c1ccc(-c2ccc(Cl)cc2Cl)o1	-0.641 (inactive)
CSc1cccc(NC(=O)CSc2ccccc2)c1	-6.09 (active)
Cn1nc(C(F)(F)F)c(C(=O)Nc2cccc(C(F)(F)F)c2)c1SCc1ccc(Cl)cc1	-4.7 (inactive)
Cc1ccc(C)c(NC(=O)C2CC(=O)N(C(C)C)C2)c1 (stereo not given)	-0.00724 (inactive)
CNC(C)C#Cc1ccc2sc3cc(OC)c(OC)cc3c(=O)c2c1 (stereo not given)	-1.08 (inactive)

SMILES	B-score
CCOC(=O)c1cccc(NC(=O)CN(c2ccc(C)cc2)S(=O)(=O)c2c(C)noc2C)c1	-6.06 (active)
COc1cccc(N(CC(=O)Nc2cccc(N(C)S(C)(=O)=O)c2)S(C)(=O)=O)c1	-1.19 (inactive)
COc1ccc2c(c1)SC(C)CC2=O (stereo not given)	-0.0138 (inactive)
C=C(C)COc1ccc(-c2n[nH]c(C)c2-c2ccccc2OC)c(O)c1	-1.28 (inactive)
CC(Cc1cccs1)NC(=O)NC1CCCCC1 (stereo not given)	-2.2 (inactive)
CCC(C)NC(=O)c1c(N)n(/N=C/c2cccs2)c2nc3ccccc3nc12 (stereo not given)	-0.663 (inactive)
Cc1ccc(CNC(=O)c2ccccc2CCc2ccccc2)cc1	0.145 (inactive)
O=C(C1=C[C@H](c2ccc(C(F)(F)F)cc2)C[C@H](OCc2ccc(CO)cc2)O1)N1CCN(Cc2ccccc2)CC1	-0.906 (inactive)
Cc1ccccc1CSCCNC(=O)c1ccc(N(C)S(=O)(=O)c2ccccc2)cc1	-5.82 (active)
Oc1ccc2ccc3cccc[n+]3c2c1	-10 (active)
O=C(Cn1c(=O)sc2ccccc21)Nc1ccc2c(c1)OCCO2	0.666 (inactive)
CCn1c(CNc2ccc(OC)cc2)nnc1SCC(=O)c1ccc(OC)cc1	0.231 (inactive)
O=c1cc(N2CCN(Cc3ccccc3)CC2)c(-c2ccccc2)n[nH]1	0.119 (inactive)
CC1=CC(C)(C)Nc2ccc(OC(=O)C(Cc3ccccc3)N3C(=O)C4CCCCC4C3=O)cc21 (stereo not given)	-5.23 (active)
Cc1ccc(-c2csc(N(Cc3ccco3)C(=O)c3cccs3)n2)cc1	-1.85 (inactive)
O=C(CCCCn1c(=O)[nH]c2ccccc2c1=O)NCc1ccc2c(c1)OCO2	-0.0333 (inactive)
COC(=O)CCCC1=CC2=CC(=O)C(C)(OC(=O)c3cccs3)C(=O)C2=CN1CC1CC1 (stereo not given)	1.17 (inactive)
OCCCN1c2ccccc2Nc2nnc(-c3ccccc3)cc21	0.492 (inactive)
O=C(CC1N=C2c3ccccc3N=C(SCc3ccccc3Cl)N2C1=O)NCc1ccco1 (stereo not given)	-4.98 (active)
C=CCNc1nc(N)c(C(=C(C#N)C#N)c2ccccc2)s1	-0.0432 (inactive)
CCOc1cccc(C(=O)Nc2cnn(Cc3ccccc3)c2)c1	-0.985 (inactive)
C=CCOC(=O)C1=C[C@H](c2ccc(Br)cc2)C[C@H](OCCCCO)O1	-0.545 (inactive)

SMILES	B-score
Nn1c(SCC(=O)NC(=O)NC2CCCC2)nnc1-c1ccccc1F	0.0138 (inactive)
COc1ccc(CCN(C)C(=O)C2CCCN(Cc3ccc(OC)c(OC)c3)C2)cc1OC (stereo not given)	-0.0096 (inactive)
Cc1nc(-c2ccc(Cl)cc2)sc1C1(C)CC(c2ccccc2F)=NO1 (stereo not given)	1.15 (inactive)
Cc1ccccc1-c1nnc(SCC(=O)NCc2ccc3c(c2)OCO3)n1C	0.345 (inactive)
CCOC(=O)/C=C/c1ccc(C(F)(F)F)cc1S(=O)(=O)NC(C)(C)C	0.0548 (inactive)
Cc1nnsc1S(=O)(=O)Cc1ccccc1Cl	0.123 (inactive)
NC(=O)N1CCCC1C(=O)Nc1ccc(Cl)c(Cl)c1 (stereo not given)	-0.377 (inactive)
CC1CCN(c2nc3c(c(=O)[nH]c(=O)n3C)n2CCCc2ccccc2)CC1	-5.1 (active)
Cc1ccc(CNC(=O)C2CC(c3ccccc3[N+](=O)[O-])=NO2)o1 (stereo not given)	-1.03 (inactive)
COc1ccc(NC(=O)CSc2nc(N)c(-c3ccccc3)c(=O)[nH]2)cc1	0.0212 (inactive)
NC(=O)CSc1c[nH]c2ccccc12	0.666 (inactive)
O=C(c1cccs1)N1CCN(Cc2ccc3c(c2)OCO3)CC1	0.274 (inactive)
COc1cnc(SCc2ccc(Cl)c(Cl)c2)nc1Cl	-1.35 (inactive)
Cc1ccc(C)n1C(Cc1ccccc1)C(=O)O (stereo not given)	1.91 (inactive)
COc1cccc(N(CC(=O)NC2CCCC2)C(=O)Cn2nnc(-c3ccc(C)cc3)n2)c1	-4.56 (active)
Cc1cnc(NC(=O)CSc2nnc(-c3ccccc3)n2Cc2ccccc2)s1	-2.37 (inactive)
CCCCOC(=O)Cn1c(=O)n(CC(=O)OCCCC)c2cc(C)ccc21	-8.75 (active)
COc1ccc(C#Cc2c(-c3ccc(OC)cc3)oc3ccc(-c4ccc5c(c4)OCO5)cc23)cc1	-2.98 (inactive)
c1ccc(-c2nnc(SCc3nc4ccccc4[nH]3)o2)cc1	-1.58 (inactive)
CC(C)(CCl)C(=O)Nc1ccc(Sc2ccc(F)cc2)cc1	-7.91 (active)
COc1ccc(C(=O)CSc2nnc(COc3ccccc3)n2Cc2ccco2)cc1	-4.51 (active)
CCOC(=O)c1sc(NC(=O)CSc2nc3c(c(=O)n2-c2ccccc2)SCC3)c(C(=O)OCC)c1C	-0.157 (inactive)

SMILES	B-score
Cc1cccc(S(=O)(=O)CC(=O)Nc2nc(-c3ccccc3)cs2)c1	-8.29 (active)
O=C(CCCN1C(=O)c2cccc3cccc(c23)C1=O)N1CCN(Cc2ccc3c(c2)OCO3)CC1	-2.86 (inactive)
O=C(Nc1ccc(-c2csc(Nc3cccc(C(F)(F)F)c3)n2)cc1)c1cccc(C(F)(F)F)c1	0.00365 (inactive)
Cn1c2ccccc2c2c(C(=O)N3CCN(c4ccc(F)cc4)CC3)cn(C3CCCC3)c(=O)c21	-5.04 (active)
O=C(c1cccc(F)c1)N1CCN(c2ccc([N+](=O)[O-])c(N3CCCCC3)c2)CC1	-2.45 (inactive)
O=C(NCCCCCCCCCNC(=O)C(F)(F)F)C(F)(F)F	-0.288 (inactive)
COc1ccccc1-c1nnc(SCC(=O)N2CC(C)CC(C)C2)o1 (stereo not given)	0.0644 (inactive)
C=CCn1c(SCn2nnc3ccccc3c2=O)nnc1-c1ccc(Cl)cc1	-1.02 (inactive)
C=CCSc1nnc2c(n1)-c1cccc3cccc-2c13	0.673 (inactive)
COc1cccc(N2CC(C(=O)Nc3c(C)cccc3C)CC2=O)c1 (stereo not given)	0.386 (inactive)
Cn1c(SCC(=O)N2CCCc3ccccc32)nc2ccccc2c1=O	-2.58 (inactive)
CC1Cc2ccccc2N1C(=O)Cn1cnc2ccccc2c1=O (stereo not given)	0.0523 (inactive)
Cc1ccc(-c2cc(=O)c3ccc(F)cc3[nH]2)cc1	-1.19 (inactive)
CC(C)c1ccc(N2CCN(C(=O)c3ccccc3NC(=O)/C=C(\C(=O)O)c3ccccc3)CC2)cc1	-0.303 (inactive)
COc1cc(/C=C/CO)cc(OC)c1O[C@@H]1O[C@H](CO)[C@@H](O)[C@H](O)[C@H]1O	0.144 (inactive)
O=C1CCCC2=C1C(c1ccccc1)n1c(s/c(=C/c3cccc(F)c3)c1=O)=N2 (stereo not given)	0.975 (inactive)
CC1(OC(=O)CCc2ccccc2)C(=O)C=C2C=C(c3ccc(C#N)cc3)N(CCc3ccccn3)C=C2C1=O (stereo not given)	0.634 (inactive)
O=C(CSCc1ccc([N+](=O)[O-])cc1)NCCSCc1ccccc1	-6.39 (active)
COC(C[C@@H](O)[C@H](C)[C@H](O)COCc1ccccc1)OC	0.321 (inactive)

— PubChem BioAssay AID449739 (Vanderbilt High Throughput Screening Facility, 2010)
